High-throughput results from PubChem BioAssay.
Mito fusion act: inhibitors of mitochondrial division or activators of mitochondrial fusion; 320,000 tested, 0.23% active; Potency, µM (series often up to 46.1 µM), inactives show at the highest dose growth rescue (activation), actives largely listed as activators; S. cerevisiae fusion-defective mutant growth rescue, CellTiterGlo 48 h; note: % of control where 0% means no effect; nearly all actives have a fitted effect of over 45% in size
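Luminescent cell viability in 1536-well qHTS format served as the measure of rescued growth in ts fusion-mutant S. cerevisiae cultured on non-fermentable YPEG for 48 hours at 37C.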
aSyn yeast inh: inhibitors of alpha-synuclein toxicity in yeast; Yeast expressing alpha-synuclein, growth rescue, BacTiter-Glo, 24 h; Potency, µM (doses to about 46.1 µM), without a hit: at the highest dose growth rescue (activation), most hits filed as activators; 370,000 tested, 0.14% active; note: % of control where 0% means no effect; nearly all actives have a fitted effect of over 65% in size
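Readout is rescue of growth in alpha-synuclein-expressing yeast, so inhibitors of toxicity appear as activators. Growth after 24 hr at 30 deg C in galactose medium is quantified by luminescence.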
A-T KAP1 phos: potential ataxia-telangiectasia treatment; AID 485349; Potency, µM (doses to about 57.5 µM), for inactives: at the highest dose activation, actives largely listed as activators; F2112 A-T fibroblasts, KAP-1 phosphorylation AlphaLISA; neocarzinostatin DNA damage 30 min before lysis; 320,000 tested, 0.19% active; note: % of control where 0% means no effect; nearly all actives have a fitted effect of over 45% in size
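hTERT-immortalized A-T patient fibroblasts (F2112), 500 cells/well in OPTI-MEM, 1% FBS, got compounds for 60 min, then NCS for 30 min at 37C. Lysates were then assayed for phospho-KAP-1 by AlphaLISA (anti-pKAP1 donor, anti-KAP1 acceptor beads), 6 hr at 25C.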
TDP43 rescue: inhibitors of TDP-43 toxicity in yeast. 410,000 tested, 1.8% active. Potency, µM (doses to about 46.1 µM), for inactives: top-dose growth rescue (activation), actives largely listed as activators. TDP-43 expressing yeast growth rescue, BacTiter-Glo, 24 h; note: % of control where 0% means no effect; nearly all actives have a fitted effect of over 50% in size
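Growth rescue of TDP-43-toxic yeast measured as ATP luminescence (BacTiter-Glo). Cells grown to mid-log in raffinose, induced in galactose at OD600=0.02, exposed to compound 24 hr at 30 deg C.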
Abeta yeast res: restores growth of yeast expressing A-beta42 peptide; yeast expressing A-beta42, growth rescue, OD600, 48 h; response scale: 0% DMSO, 100% iron-clioquinol control; Potency, µM (top dose mostly 46.1 µM), hits mostly activators; 410,000 tested, 0.063% active; AID 1347071; note: nearly all actives have a fitted effect of over 55% in size
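Yeast A-beta toxicity model in growth medium with pinned compounds, 48 h at 30 C; growth read as absorbance at 600 nm. Normalized to FeCl3/clioquinol equimolar mix (positive) and DMSO (negative).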
FUS suppressor: suppressors of FUS proteinopathy in yeast; S. cerevisiae FUS-expressing, growth rescue, OD600, 24 h; Potency, µM (series often up to 76.6 µM), most hits filed as activators; 390,000 tested, 0.24% active; AID 1347120;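 note: plate controls were DMSO vehicle for no effect and reference control for full effect; nearly all actives have a fitted effect of over 55% in size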
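Steps: raffinose overnight preculture; dilution to OD 0.005 in 2% galactose minimal medium; compound addition (concentration series); 24hr at 30C, 99% humidity; absorbance read at 600 nm.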
Numbers without * were called inactive; i = inactive; ? = inconclusive; . = no result given; ! = not active in a repeat; [ ] = another dose, or the depositor's remark. Compounds with a hit are over-represented: about 2.4% of the library has one in this group of screens. Calls come from the whole dose curve; as a rule, active = well fitted curve in the direction sought with a large enough effect; inconclusive = small, poorly fitted or top-dose-only effect, or another doubt; inactive = no such curve, though single readings can be large; an effect the other way counts as inactive or inconclusive. Potency is the fitted concentration of half-maximal effect.

SMILES	Mito fusion act	aSyn yeast inh	A-T KAP1 phos	TDP43 rescue	Abeta yeast res	FUS suppressor
CC(=O)Nc1c(C)nn(-c2ccccc2)c1N1CCC(C(=O)Nc2ccc(Cl)cc2C)CC1	.	.	.	18.8%	i	i
COc1ccc(Nc2nc(N)nc(CSc3nc4cc(OC)ccc4s3)n2)cc1	.	.	.	20µM*	i	?
Cc1cccc(-c2nc(Nc3cccc(O)c3)c3ccccc3n2)c1	?	-8.0%	10.5%	-0.2%	i	i
Cc1cc2n(n1)C(c1cn(-c3ccccc3)nc1C)Nc1ccccc1-2 (stereo not drawn)	-4.5%	2.5%	-6.4%	11.6%	i	i
Cc1nn(C)c(C(=O)Nc2ccn(Cc3c(F)c(F)cc(F)c3F)n2)c1[N+](=O)[O-]	0.3%	7.1%	-2.7%	7.94µM*	i	.
O=S(Cc1ccc(Br)cc1)Cc1nnc(SCc2ccc(Cl)cc2)n1-c1ccccc1 (stereo not drawn)	-14.1%	?	8.1%	6.31µM*	i	.
C#CCOCCOCCOCCNc1nc(N2CCN(C(=O)CCCCCCCCCCNC(=O)[C@H]([C@@H](C)CC)n3cc(CCCCCN)nn3)CC2)nc(N2CCN(C(=O)CCCCCCCCCCNC(=O)[C@@H]([C@H](C)CC)n3cc(CCCCCN)nn3)CC2)n1	-15.5%	.	-2.4%	.	.	.
COc1ccc(N(C(=O)c2snc(C(N)=O)c2N)C(C(=O)NCc2ccc(F)cc2)c2ccc(O)cc2)cc1 (stereo not drawn)	-3.7%	-1.4%	2.6%	-8.4%	i	28.2µM*
COc1ccc(C(O)c2nc(-c3cc(F)cc(F)c3)cs2)cc1 (stereo not drawn)	.	?	.	35.5µM*	?	i
COc1cc(C(=O)NC2CCCCN(Cc3ccc(Cl)cc3)C2=O)cc(OC)c1OC (stereo not drawn)	.	.	.	.	.	i
O=C(N/N=C/c1cccc(Oc2ccccc2)c1)c1ccncc1	-6.2%	17.5%	2.8%	12.6µM*	i	i
Cc1cc(C)cc(-n2c(C)nc3cc(C(=O)O)ccc32)c1	-4.6%	-1.1%	-5.3%	12.6µM*!	i	i
Cc1ccc(CN=c2c([N+](=O)[O-])nn(-c3cccc(Cl)c3)n2O)cc1	-1.5%	10.0%	-7.0%	10µM*	?	i
O=C(O)C1C2C=CC(C2)C1C(=O)NCc1ccc2c(c1)OCO2 (stereo not drawn)	0.9%	3.2%	-4.3%	2.1%	i	i
CC(=O)c1cc(-c2cc(C(=O)O)cc([N+](=O)[O-])c2)c(=O)n2c1CCC2	.	.	.	.	.	i
O=C(COc1ccc(F)cc1Cl)Nc1nnc(-c2ccc(F)c(F)c2)o1	.	.	.	.	.	i
O=c1[nH]c2cc3c(cc2cc1C(c1nnnn1Cc1ccccc1)N1CCN2CCCC2C1)OCCO3 (stereo not drawn)	-3.0%	3.0%	-5.7%	-20.5%	i	17.8µM*
C/C(C=NNC(=O)CSc1nnc(-c2ccc(Cl)cc2)n1-c1ccccc1)=C\c1ccccc1	.	.	.	.	.	i
Cc1ccc(NS(=O)(=O)c2ccc(Cl)s2)nc1	7.2%	2.5%	0.1%	3.3%	i	i
CC1Cc2ccccc2N1C(=S)NC(=O)C1(C)CC1(Cl)Cl (stereo not drawn)	2.6%	-5.7%	-2.6%	?	12.6µM*	i
Cc1ccc(NC(=O)/C=C/C(=O)O)c([N+](=O)[O-])c1	-2.3%	6.2%	-3.4%	26.4%	i	i
COc1ccc([N+](=O)[O-])cc1NC(=O)C(C)OC(=O)CC1CCCC1 (stereo not drawn)	14.9%	-10.1%[1.84 µM]	7.8%	20µM*	i	?
Cc1ccc(Cc2c(C3CCCCC3)nc3cc(C)c(Br)c(C)n23)cc1	.	-1.4%	.	7.4%	i	i
N#Cc1ccccc1OCC(=O)Nc1ccc2c(c1)OCCCO2	-3.0%	16.8%	2.7%	12.6µM*	i	i
Cc1ccc(NC(=O)Cn2nc(N3CCN(c4ccccc4)CC3)ccc2=O)cc1F	.	.	.	17.8µM*	i	?
SMILES	Mito fusion act	aSyn yeast inh	A-T KAP1 phos	TDP43 rescue	Abeta yeast res	FUS suppressor
Cc1ccccc1N=C(NOCc1ccc(Cl)cc1Cl)c1nonc1N	21.0%	-0.6%	.	-15.4%	i	i
CC(C)c1cc(C(=O)N(C2CCCCC2)C2CCCCC2)no1	.	.	.	.	.	i
COc1ccccc1CNC(=O)C1CCCN(C(=O)c2cnn(-c3ccc(F)cc3)c2-n2cccc2)C1 (stereo not drawn)	.	3.6%	.	0.0%	i	i
COc1ccc(NC(=O)N2CCCc3ccccc32)cc1	-0.6%	-0.8%	2.5%	16.3%	i	i
COc1ccc(N/N=C(/C(C)=O)N2CCCc3ccccc32)cc1	11.2%	-2.9%	-0.1%	20µM*	i	i
COc1ccc(OCC(=O)N2CCN(c3cccc(Cl)c3)CC2)cc1	7.7%	12.3%	0.9%	?	i	i
CCn1c(=O)n2n(c1=O)[C@H]1C[N+](Cc3ccc4c(c3)OCO4)=C(N)NC1=C(C)C2	.	.	.	.	.	i
N/C(=N\OC(=O)CC1CCCCC1)c1ccc([N+](=O)[O-])cc1	27.2%	-6.2%	2.8%	17.8µM*	i	.
O=C(COc1ccc(Br)cc1)NCC1COc2ccccc2O1 (stereo not drawn)	14.2%	?	10.2%	25.1µM*	i	i
S=C(Nc1ccc(Cl)cc1)OC1CCC12CCC(c1ccccc1)CC2 (stereo not drawn)	.	.	.	.	.	i
O=C(NCC1CCCO1)c1ccccc1NS(=O)(=O)c1cc([N+](=O)[O-])ccc1Cl (stereo not drawn)	.	22.4µM*	11.9%	-18.3%	i	.
O=C(CSc1ccc(F)cc1)NCCSc1ccccc1	6.5%	6.5%	2.6%	12.6µM*	i	i
Cc1ccc(Cl)cc1N1CCN(C(=O)c2cc(S(=O)(=O)N3CCC(C)CC3)cn2C)CC1	.	.	.	24.1%	i	i
CN1CCCN(C(=O)Cc2c(Cl)cccc2Cl)c2nc3ccccc3nc21	?	7.7%	-3.8%	22.4µM*	i	i
O=C(Nc1ccccc1)C1=C[C@H](c2csc3ccccc23)C[C@H](OCc2ccc(CO)cc2)O1	10.7%	14.3%	12.0%	15.6%	i	11.2µM*
COc1ccccc1NC(=O)c1ccc(-c2nn(C)c(=O)c3ccccc23)cc1	8.1%	15.7%	6.5%	15.7%	i	i
CCN(C(=O)C(=O)Nc1ccc2nc3n(c(=O)c2c1)CCCCC3)c1ccc(F)cc1	.	.	.	24.2%	i	i
Cc1ccc(-c2nc(CS(=O)CC(=O)N3CCN(c4cccc(Cl)c4)CC3)c(C)o2)cc1 (stereo not drawn)	.	.	.	31.6µM*	i	?
C=CCn1c(C)cc(C(=O)CSc2nnc(NCc3ccccc3)s2)c1C	-2.4%	1.6%	-15.5%	11.2µM*	?	i
CCOC(=O)[C@@]12CCCC3=C1N(CCC3)C(=O)[C@H]2CC(=O)NCc1ccc(C)o1	.	.	.	.	.	i
